The full data set covers some 7,900 targets. This sample favours those with a hit. About 0.6% of all pairs of compound and target were hits.
Each target was assayed with COC1=CC=C(C=C1)CN2C=CC3=C2C=C(C=C3)C(=O)NO (assay: log2 fold change, soluble protein after heating vs DMSO (PISA); higher = thermal stabilisation; K562 cells, 10 uM, 30 min; active = over 0.2 and 3.5 SD of the protein, either way, in both replicates (recomputed)).
Outline: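 K562 cells (2×10^6 cells/mL) were treated with 10 μM compound for 30 min, and aliquots were heated for 3 min over 48°C-58°C. Pooled aliquots were extracted in PBS with 0.5% NP-40 at 4°C, and the supernatant after 21,000xg for 90 min was measured by TMTpro 16plex LC-MS/MS with channel sums equalised. Reported thermal stability, relative to control samples and from duplicates, is a log2 fold change.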

UniProt Q6UX07, sequence (Q6UX07 whole entry, looked up): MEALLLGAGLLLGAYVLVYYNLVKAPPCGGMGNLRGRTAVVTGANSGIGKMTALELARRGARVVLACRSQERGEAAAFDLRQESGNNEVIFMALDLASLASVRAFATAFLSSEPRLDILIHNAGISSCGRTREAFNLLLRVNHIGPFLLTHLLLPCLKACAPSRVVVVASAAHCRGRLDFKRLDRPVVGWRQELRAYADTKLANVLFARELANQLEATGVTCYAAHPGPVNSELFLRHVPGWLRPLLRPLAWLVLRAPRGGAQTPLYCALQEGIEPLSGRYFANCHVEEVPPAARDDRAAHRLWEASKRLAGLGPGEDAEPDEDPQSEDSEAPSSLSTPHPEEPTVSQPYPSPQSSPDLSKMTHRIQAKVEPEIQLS
UniProt Q9BPY3, sequence (Q9BPY3 whole entry, looked up): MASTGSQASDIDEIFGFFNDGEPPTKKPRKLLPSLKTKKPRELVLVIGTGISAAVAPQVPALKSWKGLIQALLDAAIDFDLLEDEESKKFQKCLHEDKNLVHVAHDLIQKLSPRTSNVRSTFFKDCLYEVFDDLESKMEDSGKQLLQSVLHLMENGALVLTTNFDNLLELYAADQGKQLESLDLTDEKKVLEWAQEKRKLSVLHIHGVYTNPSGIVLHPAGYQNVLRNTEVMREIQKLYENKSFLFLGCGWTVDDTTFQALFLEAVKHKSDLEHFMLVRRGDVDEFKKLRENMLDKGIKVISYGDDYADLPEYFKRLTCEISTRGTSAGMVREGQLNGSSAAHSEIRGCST
UniProt P50570, sequence (P50570 whole entry, looked up): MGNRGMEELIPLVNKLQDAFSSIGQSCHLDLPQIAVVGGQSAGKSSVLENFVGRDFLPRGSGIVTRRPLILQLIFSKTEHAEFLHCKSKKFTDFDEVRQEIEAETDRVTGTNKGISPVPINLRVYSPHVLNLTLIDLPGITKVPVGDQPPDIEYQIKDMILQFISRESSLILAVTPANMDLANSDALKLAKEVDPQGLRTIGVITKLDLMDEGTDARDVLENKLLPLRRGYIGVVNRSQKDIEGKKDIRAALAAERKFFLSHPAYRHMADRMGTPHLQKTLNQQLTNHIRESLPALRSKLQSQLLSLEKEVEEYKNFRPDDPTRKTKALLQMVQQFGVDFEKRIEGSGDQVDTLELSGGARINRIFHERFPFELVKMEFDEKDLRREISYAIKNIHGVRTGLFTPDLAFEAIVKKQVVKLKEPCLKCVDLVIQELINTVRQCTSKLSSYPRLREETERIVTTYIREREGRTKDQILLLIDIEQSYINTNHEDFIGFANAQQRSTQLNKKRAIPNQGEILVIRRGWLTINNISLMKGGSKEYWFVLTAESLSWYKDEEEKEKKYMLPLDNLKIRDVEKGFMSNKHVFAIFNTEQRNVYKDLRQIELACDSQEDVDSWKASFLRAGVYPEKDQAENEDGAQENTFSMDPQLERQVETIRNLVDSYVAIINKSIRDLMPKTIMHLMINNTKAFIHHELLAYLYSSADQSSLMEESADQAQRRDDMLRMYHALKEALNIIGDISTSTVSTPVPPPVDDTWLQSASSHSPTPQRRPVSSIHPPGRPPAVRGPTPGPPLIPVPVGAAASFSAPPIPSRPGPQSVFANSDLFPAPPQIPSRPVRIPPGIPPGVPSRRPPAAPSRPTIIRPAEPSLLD
UniProt Q13409, sequence (Q13409 whole entry, looked up): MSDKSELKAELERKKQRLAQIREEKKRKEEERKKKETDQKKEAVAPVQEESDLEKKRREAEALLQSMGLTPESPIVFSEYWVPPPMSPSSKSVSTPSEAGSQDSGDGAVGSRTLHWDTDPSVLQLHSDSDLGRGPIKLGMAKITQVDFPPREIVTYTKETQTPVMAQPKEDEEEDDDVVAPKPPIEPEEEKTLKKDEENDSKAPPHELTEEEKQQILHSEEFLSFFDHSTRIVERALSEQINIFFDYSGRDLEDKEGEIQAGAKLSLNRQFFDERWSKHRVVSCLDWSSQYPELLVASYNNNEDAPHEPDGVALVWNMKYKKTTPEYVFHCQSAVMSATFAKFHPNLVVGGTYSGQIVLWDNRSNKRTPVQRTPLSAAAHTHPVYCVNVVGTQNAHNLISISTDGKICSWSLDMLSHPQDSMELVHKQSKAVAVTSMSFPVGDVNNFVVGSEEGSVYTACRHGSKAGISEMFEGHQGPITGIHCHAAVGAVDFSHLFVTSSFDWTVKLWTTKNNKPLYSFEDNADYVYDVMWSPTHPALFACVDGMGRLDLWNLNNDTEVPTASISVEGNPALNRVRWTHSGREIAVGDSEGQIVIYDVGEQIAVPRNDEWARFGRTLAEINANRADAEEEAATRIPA
UniProt Q7Z2Z2, sequence (Q7Z2Z2 whole entry, looked up): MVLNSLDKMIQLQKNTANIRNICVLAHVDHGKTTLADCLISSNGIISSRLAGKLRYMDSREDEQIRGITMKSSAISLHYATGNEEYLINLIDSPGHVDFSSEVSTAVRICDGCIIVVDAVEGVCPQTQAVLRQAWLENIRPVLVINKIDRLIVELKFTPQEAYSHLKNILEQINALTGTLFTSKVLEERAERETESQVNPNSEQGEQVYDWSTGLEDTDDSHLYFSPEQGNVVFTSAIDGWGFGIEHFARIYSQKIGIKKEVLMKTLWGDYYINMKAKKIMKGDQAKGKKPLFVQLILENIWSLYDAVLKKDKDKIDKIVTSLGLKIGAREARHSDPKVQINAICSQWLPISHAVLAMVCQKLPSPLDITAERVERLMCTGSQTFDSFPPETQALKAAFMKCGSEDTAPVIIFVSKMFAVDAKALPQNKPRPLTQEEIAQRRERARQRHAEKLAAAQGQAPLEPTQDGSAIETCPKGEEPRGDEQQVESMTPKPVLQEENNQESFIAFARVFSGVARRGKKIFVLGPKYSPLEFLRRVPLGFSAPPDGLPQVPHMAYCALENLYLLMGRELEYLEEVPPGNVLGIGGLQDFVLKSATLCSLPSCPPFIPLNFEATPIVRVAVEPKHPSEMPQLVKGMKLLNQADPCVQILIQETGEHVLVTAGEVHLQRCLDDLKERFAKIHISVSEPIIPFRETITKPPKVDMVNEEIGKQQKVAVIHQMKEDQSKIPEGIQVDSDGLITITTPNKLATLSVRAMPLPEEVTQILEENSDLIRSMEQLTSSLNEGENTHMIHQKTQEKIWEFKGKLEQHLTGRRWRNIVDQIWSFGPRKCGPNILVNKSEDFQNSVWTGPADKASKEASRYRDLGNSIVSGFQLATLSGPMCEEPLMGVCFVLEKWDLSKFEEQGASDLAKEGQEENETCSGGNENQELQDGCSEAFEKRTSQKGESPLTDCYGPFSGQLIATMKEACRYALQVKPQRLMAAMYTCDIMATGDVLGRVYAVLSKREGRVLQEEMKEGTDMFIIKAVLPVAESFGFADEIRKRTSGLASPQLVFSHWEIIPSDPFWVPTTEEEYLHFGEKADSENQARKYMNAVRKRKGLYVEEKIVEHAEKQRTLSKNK
UniProt Q9NSI2, sequence (Q9NSI2 whole entry, looked up): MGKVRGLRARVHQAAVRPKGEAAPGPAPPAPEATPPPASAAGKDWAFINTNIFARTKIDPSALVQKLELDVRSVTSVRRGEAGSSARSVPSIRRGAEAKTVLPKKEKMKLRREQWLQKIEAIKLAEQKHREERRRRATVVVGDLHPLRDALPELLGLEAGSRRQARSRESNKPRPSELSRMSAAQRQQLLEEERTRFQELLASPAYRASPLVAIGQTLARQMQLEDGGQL
UniProt Q96PV7, sequence (Q96PV7 whole entry, looked up): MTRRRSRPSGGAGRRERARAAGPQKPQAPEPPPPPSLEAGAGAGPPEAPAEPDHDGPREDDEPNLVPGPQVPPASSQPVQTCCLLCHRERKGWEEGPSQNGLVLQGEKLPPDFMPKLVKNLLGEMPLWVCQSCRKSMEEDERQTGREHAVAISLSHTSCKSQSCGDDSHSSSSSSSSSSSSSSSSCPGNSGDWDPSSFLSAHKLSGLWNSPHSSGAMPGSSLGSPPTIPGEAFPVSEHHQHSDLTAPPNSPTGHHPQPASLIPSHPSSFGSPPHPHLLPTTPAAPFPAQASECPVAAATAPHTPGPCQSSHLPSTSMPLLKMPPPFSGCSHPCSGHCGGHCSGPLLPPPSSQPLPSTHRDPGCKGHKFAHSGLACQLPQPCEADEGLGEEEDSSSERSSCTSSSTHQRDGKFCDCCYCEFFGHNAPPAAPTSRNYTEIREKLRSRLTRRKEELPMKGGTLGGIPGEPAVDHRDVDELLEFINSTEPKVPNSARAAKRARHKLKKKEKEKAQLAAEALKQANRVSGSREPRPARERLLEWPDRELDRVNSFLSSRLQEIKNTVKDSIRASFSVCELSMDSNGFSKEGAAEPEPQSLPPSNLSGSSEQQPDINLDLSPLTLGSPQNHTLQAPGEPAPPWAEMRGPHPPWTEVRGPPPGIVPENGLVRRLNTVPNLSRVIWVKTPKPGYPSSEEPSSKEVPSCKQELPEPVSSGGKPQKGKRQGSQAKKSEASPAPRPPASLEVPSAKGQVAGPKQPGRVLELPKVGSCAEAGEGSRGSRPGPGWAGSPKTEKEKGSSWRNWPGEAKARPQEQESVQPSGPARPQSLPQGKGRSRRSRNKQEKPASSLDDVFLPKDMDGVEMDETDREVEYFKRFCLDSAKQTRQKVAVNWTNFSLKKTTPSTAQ
UniProt P25774, sequence (P25774 whole entry, looked up): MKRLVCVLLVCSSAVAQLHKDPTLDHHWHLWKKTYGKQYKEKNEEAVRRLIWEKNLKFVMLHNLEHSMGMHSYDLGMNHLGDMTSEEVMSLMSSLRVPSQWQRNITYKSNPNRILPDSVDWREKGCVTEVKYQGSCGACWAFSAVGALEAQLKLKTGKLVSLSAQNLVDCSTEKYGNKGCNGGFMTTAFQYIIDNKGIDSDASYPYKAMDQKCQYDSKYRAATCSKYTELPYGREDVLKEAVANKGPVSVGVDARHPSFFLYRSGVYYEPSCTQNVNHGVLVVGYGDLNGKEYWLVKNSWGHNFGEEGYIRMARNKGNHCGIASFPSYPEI
UniProt Q8N8J7, sequence (Q8N8J7 whole entry, looked up): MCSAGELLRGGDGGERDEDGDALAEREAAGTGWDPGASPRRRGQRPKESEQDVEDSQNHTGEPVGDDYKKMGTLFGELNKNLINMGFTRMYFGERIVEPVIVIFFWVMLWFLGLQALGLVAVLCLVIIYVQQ

log2 fold change, inactive:
DYNC1I2 isoform 2 (UniProt Q13409) 0.093
EZH2 isoform 2 (UniProt Q15910) -0.105
EHBP1L1 (UniProt Q8N3D4) 0.054
DDX5 (UniProt P17844) 0.118
FAM177A1 isoform 2 (UniProt Q8N128) -0.072
EXOC4 (UniProt Q96A65) 0.029
E2F4 (UniProt Q16254) -0.024
DSN1 (UniProt Q9H410) 0.032
DNM2 isoform 4 (UniProt P50570) 0.455
CWF19L2 (UniProt Q2TBE0) 0.003
DDOST (UniProt P39656) -0.068
CTSS (UniProt P25774) 0.019
DUS3L (UniProt Q96G46) 0.069
EFL1 (UniProt Q7Z2Z2) -0.021
EEF1A1 (UniProt P68104) 0.081
FAM207A (UniProt Q9NSI2) -0.034
DPP8 (UniProt Q6V1X1) -0.089
DDX27 (UniProt Q96GQ7) 0.091
DBT (UniProt P11182) 0.009
FAM241A (UniProt Q8N8J7) 0.226
CYB561A3 isoform 2 (UniProt Q8NBI2) -0.026
FAM193B (UniProt Q96PV7) -0.179
FAM117A (UniProt Q9C073) 0.105
EHD2 (UniProt Q9NZN4) 0.001
DAXX (UniProt Q9UER7) 0.248
DHRS13 (UniProt Q6UX07) -0.096
CTNNB1 (UniProt P35222) -0.082
DOCK8 (UniProt Q8NF50) 0.475
EIF4G3 isoform 3 (UniProt O43432) -0.15
DCP2 (UniProt Q8IU60) -0.085
EIF2AK1 (UniProt Q9BQI3) -0.047
FAF2 (UniProt Q96CS3) -0.019
ELF1 (UniProt P32519) 0.001
DNAJC24 (UniProt Q6P3W2) -0.06
EXOSC10 (UniProt Q01780) 0.593
DNAH5 (UniProt Q8TE73) -0.147
FAM118B (UniProt Q9BPY3) 0.028
ELAC1 (UniProt Q9H777) 0.022
EIF4E2 (UniProt O60573) -0.062

log2 fold change, active:
DNAH10 (UniProt Q8IVF4) 0.574
